# Screening results (PubChem BioAssay)
# CYP2C9 inhib – blockers of cytochrome P450 2C9 activity – biochemical, luminescence, ADME assay, primary screen; P11712; CYP2C9 Supersomes, luciferin-H conversion; inhibition, % at 5 µM; 96,000 compounds, 20% hits; AID 777, 2007;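 active = blocking of liver enzyme CYP2C9 beyond about 50% at 5 µM, limit read from the data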
# Target sequence (P11712 whole entry, looked up): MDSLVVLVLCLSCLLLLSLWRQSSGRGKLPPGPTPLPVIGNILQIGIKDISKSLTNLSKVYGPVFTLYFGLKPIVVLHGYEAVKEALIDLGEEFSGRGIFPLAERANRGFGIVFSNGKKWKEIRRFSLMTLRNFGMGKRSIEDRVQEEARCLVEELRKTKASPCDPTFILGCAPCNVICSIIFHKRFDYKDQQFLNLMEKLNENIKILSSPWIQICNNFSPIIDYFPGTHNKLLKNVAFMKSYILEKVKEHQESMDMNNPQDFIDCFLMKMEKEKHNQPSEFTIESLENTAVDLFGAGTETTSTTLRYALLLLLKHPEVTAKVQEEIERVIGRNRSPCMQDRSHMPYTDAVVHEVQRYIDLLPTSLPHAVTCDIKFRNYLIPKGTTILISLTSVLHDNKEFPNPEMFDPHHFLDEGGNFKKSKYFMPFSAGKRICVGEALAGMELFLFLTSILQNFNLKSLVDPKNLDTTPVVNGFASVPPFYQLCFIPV
# PostGolgi ctrl – growth inhibition of yeast control strain, primary screen, counter-screen for post-Golgi transport modulator project; efflux-deficient yeast background strain, growth absorbance A615, 16 h; 98,000 compounds, 5% hits; AID 738, 2007; inhibition, % at 10 µM
# CYP2C19 act – human CYP2C19 activators, primary screen, biochemical, luminescence; activation factor at 5 µM; recombinant CYP2C19, luciferin-H EGE luminescence; active compounds read high; 0 = fully inhibited enzyme, 1 = untreated enzyme; 96,000 tested, under 10 active; Cytochrome P450 2C19 (Homo sapiens), P33261; AID 1025, 2008;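 active = activation factor of at least 2 at 5 µM in the primary screen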
# CYP2C9 act – human CYP2C9 activators, primary screen, biochemical, luminescence | Cytochrome P450 2C9 (Homo sapiens), P11712 | recombinant CYP2C9, luciferin-H conversion; active compounds read high; factor 1 = untreated enzyme, 0 = blocked | activation factor at 5 µM | 96,000 compounds, 1.4% hits;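 active = activation factor of 2 or more for CYP2C9 at a 5 µM dose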
# PostGolgi yeast – phenotypic screen on post-Golgi transport, primary screen; inhibition, % at 10 µM; post-Golgi transport phenotypic cell assay; 98,000 compounds, 0.9% hits; AID 739, 2007;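 note: yeast cells grown in 1536-well plates; yeast grown about 18 h at 30C before absorbance read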
# CYP2C19 inh – blockers of cytochrome P450 2C19 activity – biochemical, luminescence, ADME assay, primary screen; P33261; CYP2C19 Supersomes, luciferin-H EGE luminescence, 30 min; inhibition, % at 5 µM; 96,000 compounds, 21% hits;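 active = CYP2C19 inhibition above a set limit at 5 µM in the primary screen, cut at about 50% in these data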
# Hits are given with their value; 0 = inactive; - = no result given. An excerpt weighted towards active compounds, which were near 32% of everything screened. Cut-off read from the data, not from the text of the source, unless noted: active = inhibition above about 30%; inactive = the rest.
SMILES,CYP2C9 inhib,PostGolgi ctrl,CYP2C19 act,CYP2C9 act,PostGolgi yeast,CYP2C19 inh
CCc1nc(C)cn1S(=O)(=O)c1cc(Br)ccc1OC,0,0,0,0,0,96
COc1ccccc1CNC(=O)CN1C(=O)C(C)N(c2ccc(C)cc2)C1=O (stereo not given),0,0,0,0,0,0
Cc1ccc(-c2nc3ccccc3c(=O)n2CCCn2ccnc2)cc1,0,0,0,0,0,0
Cc1cc(C(C)(C)C)oc1C(=O)N(CC(=O)NC1CCCC1)Cc1ccc(F)cc1,0,0,0,0,0,0
O=C(O)c1cc(NCc2ccc3c(c2)OCO3)ccc1N1CCOCC1,0,0,0,0,32,0
Cn1c(=O)[nH]c(=O)c2c1nc(N1CCOCC1)n2CCSc1nc2ccccc2[nH]1,0,0,0,0,0,0
Cc1cnc(SCCc2ccncc2)nc1C,0,0,0,0,0,76
CCOC(=O)c1ccc(NC(=O)CN(c2ccc(C)cc2)S(=O)(=O)c2c(C)nn(C)c2C)cc1,0,0,0,0,0,0
Cc1ccc(-c2nc3ccccc3[nH]2)s1,0,0,0,0,0,0
COCCCn1cc(C(=O)c2cc(OC)ccc2OCC(=O)Nc2cc(C)on2)cc(C#N)c1=O,57,0,0,0,0,50
O=C1Nc2ccc(F)cc2C12SCCS2,0,0,0,2.3,0,0
COc1ccc(NC(=O)CC2Sc3ncnn3C2=O)cc1 (stereo not given),0,0,0,0,0,0
O=C(CNC(=O)/C(=C\c1ccc(F)cc1)NC(=O)c1ccccc1)OCc1ccccc1,0,0,0,0,0,71.4
CCOc1ccccc1-n1nnnc1SCC(=O)NC(=O)NCc1ccco1,0,0,0,0,0,79
C=C(C)c1cccc(C(C)(C)NC(=O)N2CCCCC2CC)c1 (stereo not given),89,0,0,0,0,51
COc1ccc(C2Nc3ccccc3C(=O)N2Cc2ccccc2)cc1COc1ccccn1 (stereo not given),61,0,0,0,0,54
Cc1sc2nc(SCC(=O)NCc3cccs3)[nH]c(=O)c2c1C,67,0,0,0,0,0
CC1OC(Nc2cccc3ccccc23)C(O)C(O)C1O (stereo not given),0,0,0,0,0,0
CCc1ccccc1NC(=O)CN(C)Cc1nc(N)nc(Nc2ccccc2C)n1,0,0,0,0,0,68
Cc1ccc2c(c1)cc(CN(Cc1ccco1)S(=O)(=O)c1ccccc1)c1nnnn12,0,45,0,0,0,0
CCn1ncc(Cl)c1C(=O)NC(C)c1ccccc1 (stereo not given),0,0,0,0,0,62
O=C(NCc1ccccc1Cl)C1CCN(S(=O)(=O)N2CCCCC2)CC1,0,0,0,0,0,0
CCC(c1nnnn1CCOC)N(Cc1cc2c(C)cc(C)cc2[nH]c1=O)CC1CCCO1 (stereo not given),0,0,0,0,0,0
CC(=O)Nc1cccc(S(=O)(=O)N2CCCCCC2)c1,0,0,0,2.5,0,75
C/C(N)=C(/C#N)C(=O)CSc1nnnn1-c1ccccc1,0,0,0,0,0,64
SMILES,CYP2C9 inhib,PostGolgi ctrl,CYP2C19 act,CYP2C9 act,PostGolgi yeast,CYP2C19 inh
CCOc1ccc(Nc2oc(-c3ccccc3Cl)nc2C#N)cc1,76,0,0,0,0,0
Nc1ccc(Sc2cnn(-c3ccccc3)c(=O)c2Cl)cc1,91.3,40.0,0,0,0,99.4
COc1ccc(/C=N/n2cc(-c3ccccc3)nc2N)cc1,0,0,0,0,0,0
Cc1ccc(Cl)cc1N1CCN(C(=O)COc2ccc(S(=O)(=O)NC(C)C)cc2)CC1,0,0,0,0,0,0
Cc1cc(C)nc(/N=C/c2c(O)n(C)c(=O)n(C)c2=O)n1,0,-,0,0,-,0
O=c1c2ccccc2oc2nc3ccn(Cc4ccncc4)c(=O)c3cc12,59,0,0,0,0,0
O=C(CCn1nnc2ccccc21)Nc1nnc(-c2ccccc2F)s1,56,0,0,0,0,0
Cc1ccc2c(CC(=O)O)coc2c1C,0,0,0,0,0,0
COc1cc(OC)c(C(=O)Nc2cccc(C(C)=O)c2)cc1OC,59,0,0,0,0,0
O=C(O)c1ccccc1C(=O)NCc1cccnc1,0,0,0,0,0,0
CSc1nc(-c2ccco2)nn1S(C)(=O)=O,0,0,0,0,0,0
Cc1ccc(Sc2c(C)[nH]n(C(C)(C)C)c2=O)cc1,87,0,0,0,0,88
COc1ccc(-n2nnnc2SCC(=O)NC(=O)Nc2ccc3c(c2)OCCO3)cc1,0,0,0,0,0,0
Cc1cccc(NC(=S)N2CCC(C(=O)c3ccc(F)cc3)CC2)c1C,0,0,0,0,0,0
Cc1cc(/C=C2/NC(=O)NC2=O)c(C)n1-c1sc2c(c1C#N)CCCC2,0,0,0,0,0,0
CC(C)Oc1ccc(-c2cc(=O)[nH]c(=O)[nH]2)cc1,0,0,0,0,0,0
Brc1ccc(Nc2nc3ccccc3n3nnnc23)cc1,0,0,0,0,0,0
Cc1ccc2nc(SCC(=O)c3ccc4c(c3)OCO4)[nH]c2c1,69,0,0,0,0,0
CN(C)c1ccc(NC(=O)CN2CCC(C(=O)c3ccc(F)cc3)CC2)cc1,0,0,0,0,0,0
N#Cc1nc(Cc2cccc3ccccc23)oc1N1CCC(C(N)=O)CC1,0,0,0,0,0,0
O=C(Nc1cccc(Cl)c1)c1csc(-c2ccccc2)n1,58,0,0,0,0,0
CS(=O)(=O)N(CC(=O)N1CCCCC1)c1ccc(Cl)c(C(F)(F)F)c1,0,0,0,0,0,0
CCOC(=O)NC1(C(F)(F)F)C(=O)N(Cc2ccccc2)C2=C1C(=O)CC(C)(C)C2 (stereo not given),0,0,0,0,0,71
CCOc1ccc(CCNC(=O)c2cc3sccc3n2CC)cc1OCC,0,0,0,0,0,50.6
CC(C)n1c(Nc2ccccc2)nc2ccccc21,0,0,0,0,0,0
COc1ccc(CNC(=S)Nc2cccc(C)c2C)cc1,0,0,0,0,0,0
CCOc1ccc(NC(=O)c2cccc(OC(=S)N3CCC(C)CC3)c2)cc1,73.9,0,0,0,0,93.5
Cc1csc(SCC(=O)Nc2cc(C(C)(C)C)nn2-c2ccccc2)n1,79.8,0,0,0,0,70.8
Cc1ccc(S(=O)(=O)N/N=C\C=C\c2ccccc2)cc1,84,0,0,0,0,0
COC(=O)CSc1ncccc1-c1nc2ccccc2[nH]1,0,0,0,0,0,59
